# Data from PubChem BioAssay AID2845 (The Scripps Research Institute Molecular Screening Center, 2010).
# In all, about 2,300 compounds went through this assay and about 2,000 (87%) were called active. No stated cut-off is given here; in the data, active means activation above about 49%; inactive means the rest. So high a share suggests a set chosen from earlier hits. A selection follows.
# Molecular target: Aryl hydrocarbon receptor (Homo sapiens) (UniProt P35869)
# Experiment: AHR activators, confirmation, cell-based, luminescence, luciferase reporter, human (AID 2845);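 further: HepG2 hepatoma cells carrying a DRE-driven firefly luciferase reporter; 0% = vehicle wells and 100% = reference agonist wells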
# Conditions: human cells, AHR-responsive luciferase reporter, at 9 µM, hits give high values
# Aryl hydrocarbon receptor (Homo sapiens), sequence (P35869 whole entry, looked up): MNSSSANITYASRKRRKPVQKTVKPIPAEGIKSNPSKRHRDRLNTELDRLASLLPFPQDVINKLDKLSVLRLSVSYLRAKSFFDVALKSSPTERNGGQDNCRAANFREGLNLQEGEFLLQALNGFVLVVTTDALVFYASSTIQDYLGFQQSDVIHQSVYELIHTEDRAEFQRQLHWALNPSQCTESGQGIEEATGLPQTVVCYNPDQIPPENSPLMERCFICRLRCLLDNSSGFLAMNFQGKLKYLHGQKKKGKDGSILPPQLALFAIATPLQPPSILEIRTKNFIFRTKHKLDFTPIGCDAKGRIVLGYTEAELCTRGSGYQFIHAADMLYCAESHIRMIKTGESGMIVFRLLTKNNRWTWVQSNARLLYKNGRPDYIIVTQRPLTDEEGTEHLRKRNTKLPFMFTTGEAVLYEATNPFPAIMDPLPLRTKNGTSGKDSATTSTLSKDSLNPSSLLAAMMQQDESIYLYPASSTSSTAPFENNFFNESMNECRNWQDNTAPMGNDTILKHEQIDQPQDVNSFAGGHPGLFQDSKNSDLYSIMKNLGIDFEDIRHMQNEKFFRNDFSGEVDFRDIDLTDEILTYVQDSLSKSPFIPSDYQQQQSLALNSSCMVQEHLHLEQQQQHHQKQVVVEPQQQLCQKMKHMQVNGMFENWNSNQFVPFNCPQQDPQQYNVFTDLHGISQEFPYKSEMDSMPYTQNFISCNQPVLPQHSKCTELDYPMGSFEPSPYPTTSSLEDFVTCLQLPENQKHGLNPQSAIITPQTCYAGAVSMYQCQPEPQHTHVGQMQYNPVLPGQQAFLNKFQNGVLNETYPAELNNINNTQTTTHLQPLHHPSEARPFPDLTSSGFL
row,Structure (SMILES),activation
1,C(=N\Nc1ccc2ccccc2n1)/c1ccc2c(c1)OCO2,-10.8% (inactive)
2,C/C(=N\NC(=O)c1cccnc1)c1ccc(-n2ccnc2)cc1,86.3% (active)
3,COc1cc2ccccc2cc1C(=O)Nc1ccc(N2CCOCC2)cc1,118% (active)
4,COc1cccc(OC)c1C(=O)Nc1ccc(N2CCCCC2)cc1,80.7% (active)
5,COc1ccccc1N1CCN(C(=O)c2cc3c(-c4ccc(Cl)cc4)nn(C)c3s2)CC1,102% (active)
6,CC(=O)Nc1ccc(-c2nc3ccccc3o2)cc1,-4.38% (inactive)
7,Brc1ccc(-c2noc(-c3ccccc3)n2)o1,162% (active)
8,CSc1ccc(C#N)cc1NC(=O)c1ccc(Cl)cc1,86.5% (active)
9,Cc1ccc(Cl)cc1NC(=O)C1CCCN(c2cnccn2)C1 (configuration not stated),90.8% (active)
10,Cn1cc(Cl)c(C(=O)NNC(=S)Nc2cccc(Cl)c2)n1,75.4% (active)
11,CC1Cc2ccccc2N1C(=O)CSc1nnc(C2CC2)n1C (configuration not stated),47.2% (active)
12,NS(=O)(=O)c1ccc(-c2ccc(/C=C3\SC(=O)NC3=O)o2)cc1,116% (active)
13,Cc1cccc(NC(=O)c2ccc3ccccc3n2)n1,128% (active)
14,CCOc1ccccc1NC(=O)c1cccnc1,121% (active)
15,C/C(CC1CC(C)(C)OC1=O)=N/Nc1nc(-c2ccccc2)cs1 (configuration not stated),-2.24% (inactive)
16,COc1cccc(-n2c(SCC(=O)NC3CCCCC3)nc3n[nH]c(C)c3c2=N)c1,83.7% (active)
17,COc1ccc(C(=O)Nc2ccccc2C(=O)N/N=C/c2ccccc2OC)cc1,66.5% (active)
18,CCOC(=O)c1nc(-c2ccc3c(c2)OCO3)[nH]c1C,68.3% (active)
19,COc1ccccc1Nc1ncnc2c1oc1ccccc12,132% (active)
20,O=C(Nn1c(-c2ccc(Cl)cc2)nc2ccccc2c1=O)c1cccnc1Cl,28.5% (inactive)
21,Cc1ccnc(NC(=O)c2ccc(Cl)c([N+](=O)[O-])c2)c1,60.8% (active)
22,Cc1ccc(-c2nc(C#N)c(NCCCn3ccnc3)o2)cc1,107% (active)

row,Structure (SMILES),activation
1,CC(C)n1cnc2c(Nc3cccc(Cl)c3)nc(N(CCO)CCCO)nc21,11.4% (inactive)
2,c1cnc(N2CCN(c3ccc4ccccc4n3)CC2)nc1,96.5% (active)
3,O=C(Cn1cncn1)N/N=C/c1c2ccccc2cc2ccccc12,73.7% (active)
4,Cc1ccc(NC(=O)Nc2cccnc2)cc1,67.7% (active)
5,O=C(Nc1ccc(C(F)(F)F)cc1)c1cccc(-n2cnnn2)c1,106% (active)
6,COc1ccc(Nc2nnc(C)c3ccccc23)cc1,82.5% (active)
7,Cc1nn(Cc2ccc(Cl)cc2)c(Cl)c1/C=N/NC(=O)c1cccnc1,74.2% (active)
8,CCC(=O)NC(=S)Nc1ccc(NC(=O)c2ccco2)c(Cl)c1,82% (active)
9,CNC(=O)c1ccc2nc(NC(C)=O)sc2c1,22.7% (inactive)
10,O=C(Nc1cccc(Cl)c1)C1CCCN(c2cnccn2)C1 (configuration not stated),73% (active)
11,CCSc1ccccc1C(=O)Nc1ccc2c(c1)OCO2,101% (active)
12,COc1ccc(OC)c(-c2csc(-c3cccs3)n2)c1,94.4% (active)
13,O=C(CSc1cccc2cccnc12)N/N=C/c1cccnc1,21.4% (inactive)
14,CCCCC(=O)Nc1ccc(C(=O)Nc2cc(C(F)(F)F)ccc2Cl)cc1,92.7% (active)
15,O=C(Nc1cccc(Br)c1)c1ccc2snnc2c1,74.4% (active)
16,O=C(NCCCn1ccnc1)c1cc(-c2ccccc2)on1,323% (active)
17,Cc1ccc(NC(=O)NNC(=O)c2sccc2-n2cccc2)cc1,101% (active)
18,Clc1ccc(Nc2nc(-c3cccs3)cs2)nc1,141% (active)
19,COc1cc(NC(=O)c2ccc(-c3csc(C)n3)cc2)c(OC)cc1Cl,119% (active)
20,O=C(CC1Nc2ccccc2NC1=O)Nc1ccccc1 (configuration not stated),119% (active)
21,COc1ccc(C2NC(=O)c3ccccc3N2)cc1 (configuration not stated),39.3% (inactive)
22,Cc1cccc(Nc2nc(-c3ccccc3)cs2)n1,131% (active)

row,Structure (SMILES),activation
1,Cc1nn2c3cc(N4CCOCC4)ccc3nc2c2ccccc12,85% (active)
2,O=C(Nc1cc(S(=O)(=O)Nc2ccc(Cl)cc2)ccc1O)c1ccc(F)cc1F,103% (active)
3,Cc1nn(-c2ccccc2)c2[nH]c(C(F)(F)F)cc(=O)c12,52.9% (active)
4,S=c1nc2ccccc2c2nc(-c3cccnc3)[nH]n12,125% (active)
5,C=CCOc1c(Br)cc(/C=N\n2nnnc2N)cc1OC,77.9% (active)
6,O=C(N/N=C/c1c[nH]c2ccccc12)c1cc2ccccc2o1,42.3% (inactive)
7,O=C(Nc1ccc(OC(F)(F)F)cc1)c1ccc2c(c1)no[n+]2[O-],127% (active)
8,CC(C(=O)N=Nc1c(O)n(C)c2ccc(Br)cc12)n1cnc2ccccc2c1=O (configuration not stated),73.7% (active)
9,CN(C)c1nc(Nc2ccc(Cl)c(Cl)c2)nc(N(C)C)n1,129% (active)
10,O=C(Nc1ccc(Cl)cn1)c1cnn2cccnc12,179% (active)
11,OCCNc1nc(Nc2ccc(Cl)c(Cl)c2)nc2ccccc12,83.8% (active)
12,O=C(Nc1ccc(-c2csc(Nc3cccc(C(F)(F)F)c3)n2)cc1)c1cccc(C(F)(F)F)c1,4.55% (inactive)
13,CCOC(=O)c1ccc2[nH]c3c(c2c1)CCCC3NC=O (configuration not stated),89.1% (active)
14,Cn1nc(-c2ccc(Cl)cc2)c2cc(C(=O)NCc3ccco3)sc21,148% (active)
15,Cc1cccc(N=Nc2c(O)[nH]c3ccc(F)cc23)c1,147% (active)
16,C/C(=N\NC(=O)CNc1cccc2ccccc12)c1ccc(Br)s1,79.5% (active)
17,CCn1c2ccccc2c2cc(NC(=O)C/C(C)=N/NC(=O)c3ccccc3N)ccc21,61.5% (active)
18,CCn1c(NC(=O)c2nn(C)cc2Br)nc2ccccc21,70.7% (active)
19,COc1ccc(Nc2nc(-c3ccccc3)cs2)cc1,91.2% (active)
20,Brc1ccc(C2CC(c3ccccc3)=Nc3ccccc3N2)cc1 (configuration not stated),80.8% (active)
21,COc1ccc2nc(Nc3nc(-c4ccncc4)cs3)sc2c1,101% (active)
22,COc1cc(/C=N/N=C(\N)c2nonc2N)cc(OC)c1OC,101% (active)

row,Structure (SMILES),activation
1,COc1cccc(-c2nc3cc(C)ccc3o2)c1,47% (active)
2,Nc1[nH][nH]c(=O)c1N=Nc1ccc2c(c1)OCO2,74.9% (active)
3,O=C(N/N=C/c1ccco1)c1ccc(C(=O)N/N=C/c2ccco2)o1,73.2% (active)
4,O=C(CCCCn1c(=O)[nH]c2ccccc2c1=O)NCc1ccc2c(c1)OCO2,56.1% (active)
5,CC(C)C(=O)Nc1c(C(=O)c2ccc(F)cc2)oc2ccccc12,84.4% (active)
6,CC(C)n1ncc2c(C(=O)Nc3ccc(CC#N)cc3)cc(C3CC3)nc21,25.4% (inactive)
7,CCNC(=S)N1CCC(c2nc3cc(C)c(C)cc3[nH]2)CC1,25.5% (inactive)
8,COc1cc(CNCc2ccc3c(c2)OCO3)c([N+](=O)[O-])cc1OC,87.3% (active)
9,Cc1nnc(NC(=O)/C=C/c2ccco2)s1,127% (active)
10,N#C/C(=C(/O)COc1cccc2ccccc12)c1nc2ccccc2[nH]1,84.1% (active)
11,CCc1nc(Nc2ccc3nccnc3c2)c2oc3ccccc3c2n1,120% (active)
12,O=C(Nc1ccc(C2CC2(Cl)Cl)cc1)c1cccc([N+](=O)[O-])c1 (configuration not stated),96.2% (active)
13,CCC(C)NCC(=O)Nc1ccc([N+](=O)[O-])cc1C(=O)Nc1ccccc1F (configuration not stated),88.2% (active)
14,Cc1noc(C)c1/C=N/Nc1ccc2ccccc2n1,176% (active)
15,CN(C)S(=O)(=O)Oc1ccccc1C(=O)Nc1ccccc1Cl,99.1% (active)
16,Cc1ccnc(-n2sc3ccccc3c2=O)n1,55.4% (active)
17,NC(=O)Nc1ccccc1C(=O)NCCc1ccccc1,106% (active)
18,COc1ccccc1NC(=O)C1=C(C)NC2=C(C(=O)CCC2)C1c1ccc(C)o1 (configuration not stated),110% (active)
19,Cn1c(SCC(=O)c2ccccc2)ncc(C(=O)Nc2ccc(F)cc2)c1=O,120% (active)
20,Cc1cc(N2CCOCC2)nc(-c2ccc(Br)cc2)n1,60.3% (active)
21,Brc1ccc(C2=CC(c3ccco3)n3ncnc3N2)cc1 (configuration not stated),90.4% (active)
22,Cc1nc2sc(C(=O)c3ccccc3)c(N)c2c2c1CCCC2,97.5% (active)

row,Structure (SMILES),activation
1,Cc1c(C(=O)NCC(c2ccco2)N2CCCC2)oc2ccc(Cl)cc12 (configuration not stated),75.5% (active)
2,CCOC(=O)N1CCN(C(=O)c2cc3c(-c4ccc(Cl)cc4)nn(C)c3s2)CC1,85.9% (active)
3,O=C(Cn1c(NCCO)nc2ccccc21)c1ccc(Cl)cc1Cl,115% (active)
4,S=c1[nH]nc(-c2cc(-c3ccsc3)n[nH]2)n1-c1ccccc1,103% (active)
5,C/C(=N/NC(=S)Nc1ccccc1)c1ccc2c(c1)OCO2,16% (inactive)
6,C=CCNC(=O)CSc1nc2sc(C)c(C)c2c(=O)[nH]1,53% (active)
7,COc1ccc(NC(=O)c2ccco2)cc1NC(=O)c1ccc(C#N)cc1F,71.7% (active)
8,Cn1c(C(=O)NCCc2ccsc2)cc2c(=O)n(C)c3ccccc3c21,65.4% (active)
9,Cc1cc(O)c(C(=O)/C=C/c2c(F)c(F)c(F)c(F)c2F)c(=O)o1,69.7% (active)
10,Cc1cccc(NC(=O)Nc2ccc3c(c2)OCO3)n1,123% (active)
11,O=C(CSc1ccccn1)Nc1nc2c(ccc3ccccc32)s1,130% (active)
12,CCN(CC)C(=O)Oc1ccc(Br)cc1C(=O)Nc1ccc(F)c(Cl)c1,124% (active)
13,O=C(NC1CC1)C1=C[C@H](c2c[nH]c3ccccc23)C[C@H](OCc2ccc(CO)cc2)O1,27.6% (inactive)
14,CCn1ccnc1CN(C)Cc1nc(-c2ccc3c(c2)OCO3)no1,79.9% (active)
15,COCCNc1nc(-c2ccccc2)nc2c1oc1ccccc12,121% (active)
16,CSc1ncccc1C(=O)Nc1nc2ccc(F)cc2s1,-8.12% (inactive)
17,COc1ccc(Cl)cc1C(=O)Nc1ccc(N(C)C(C)=O)cc1,78.6% (active)
18,Cc1csc(NC(=S)Nc2cccc(Cl)c2)n1,98.7% (active)
19,NNc1nc2c(Cl)cccc2s1,57.5% (active)
